Data taken from PubChem BioAssay.

experiment: small-molecule microarray binders of probe aWnt5a, primary screen, biochemical, biotinylated probe, 635/667 nm fluorescence (AID 1113); settings: higher = more signal;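 also: score merges 667 nm fluorescence intensity with signal-to-noise per printed feature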

| SMILES | composite z-score |
| --- | --- |
| COCCOC(=O)N1C(=O)[C@@]2(c3cc(C#CCC(C(=O)OC)C(=O)OC)ccc31)[C@H](C(=O)NC[C@H](O)c1ccccc1)[C@H]1C(=O)O[C@H](c3ccccc3)[C@H](c3ccccc3)N1[C@@H]2c1ccc(O)cc1 | -0.0194 |
| Cc1cccc([C@H]2C[C@H]3C(Br)=C[C@@H]2C(=O)[C@]32CO2)c1 | -0.18 |
| C=CCC(OC(C)=O)[C@@H]1[C@@H](N(Cc2ccc(-c3cccc(C(F)(F)F)c3)o2)C(=O)c2cccc3ccccc23)c2cc(OCCCO)ccc2N1C(=O)Cc1ccc(OC)cc1 (some centres not stated) | -0.208 |
| CC(C)C[C@@H]1NC(=O)[C@@]23C(=O)N[C@@H](Cc4ccccc4)C2[C@H](C)[C@@]2(C)O[C@H]2C3/C=C/C/C=C\CNC(=O)[C@@H](C)NC1=O (some centres not stated) | -0.228 |
| CCOC(=O)C1=CCN(S(=O)(=O)c2ccc(C)cc2)C1c1ccccc1 (configuration not stated) | -0.0346 |
| COCCOC(=O)N1C(=O)[C@@]2(c3ccccc31)[C@H](c1ccccc1OCCO)N1[C@H](c3ccccc3)[C@H](c3ccccc3)OC(=O)[C@H]1[C@@H]2C(N)=O | 0.0317 |
| C=C(COC)C(=O)CC[C@@H](OC(=O)c1cccnc1)c1ccccc1OCCO | -0.096 |

experiment: small-molecule microarray binders of probe aShh, primary screen, biochemical, biotinylated probe, 635/667 nm fluorescence (AID 1114); settings: higher = more signal;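 also: probe is biotin-labelled aShh protein from a stem cell growth factor screen; measures binding of labelled protein to compounds printed on the slide; score merges feature fluorescence at 667 nm with signal-to-noise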

| SMILES | composite z-score |
| --- | --- |
| [N-]=[N+]=Nc1ccccc1C[C@]1(C(=O)O)N=C(c2ccc(OCCCO)cc2)O[C@H]1c1ccccc1 | -0.0337 |
| CN1C(=O)[C@@]2(Cc3ccccc3)N=C(c3ccc(OCCCO)cc3)O[C@H]2c2ccccc21 | 0.0372 |
| NC(=O)[C@@H]1[C@H]2C(=O)O[C@H](c3ccccc3)[C@H](c3ccccc3)N2[C@H](c2ccc(OCCO)cc2)[C@@]12C(=O)Nc1ccc(C#CCCO)cc12 | 0.166 |
| Cc1ccc(S[C@]2(C(=O)NC(C)C)CC(=O)N(Cc3ccccc3Cl)[C@@H]2c2ccc(CO)cc2)cc1 | -0.0035 |
| CC(C)=CCCC(C)=CC(O)C1C=CC2C(=O)N(c3ccccc3)C(=O)C2N1Nc1ccccc1F (configuration not stated) | -0.414 |
| COc1cc2c(cc1OC)CN(C(=O)[C@@H]1[C@H]3C(=O)O[C@H](c4ccccc4)[C@H](c4ccccc4)N3[C@H](c3ccc(O)cc3)[C@@]13C(=O)Nc1ccc(C#CCCO)cc13)CC2 | -0.11 |
| COc1cc(NN2C(C(O)C3CCCCC3)C=CC3C(=O)N(C)C(=O)C32)cc(OC)c1OC (configuration not stated) | 0.417 |
| CC(C)C(CO)N1C(=O)[C@@H]2[C@H]3C(=O)OCC=C[C@H]3OC23C=CCN(C(C)(C)C)C(=O)[C@@H]13 (some centres not stated) | 0.0725 |
| COC(=O)[C@@]1(Cc2ccc(OC)cc2)[C@H]2c3cc(C(=O)N4CCCC4)n(Cc4ccc(S(C)(=O)=O)cc4)c3C[C@H]2CN1C(=O)c1ccccc1 | 0.883 |
| CCCNC(=O)[C@@]1(Sc2ccc(C)cc2)CC(=O)N(C2CCCCC2)[C@@H]1c1ccc(CO)cc1I | 0.768 |
| CO[C@H]1O[C@H](CO)[C@@H](OC(=O)Nc2ccc(C#N)cc2)[C@@H]2OC(=O)[C@H](Cc3cccc(Br)c3)C/C=C/C[C@@H](Cc3cccc(Br)c3)C(=O)O[C@@H]12 | 0.326 |
| COCCOC(=O)N1C(=O)[C@@]2(c3cc(C#CC4(O)CCCCCC4)ccc31)[C@H](C(=O)N1CCN(c3ncccn3)CC1)[C@H]1C(=O)O[C@H](c3ccccc3)[C@H](c3ccccc3)N1[C@@H]2c1ccccc1OCCO | 0.116 |
| CCCC=C(CCC)[C@@H](NC(=O)CCc1ccccc1)c1ccc(C(F)(F)F)cc1 | 0.93 |
| CC(C)[C@H]1NC(=O)[C@@]23C(=O)N[C@@H](Cc4ccccc4)C2[C@H](C)[C@@]2(C)O[C@H]2C3/C=C/CCC/C=C/CNC(=O)[C@H](Cc2ccccc2)NC1=O (some centres not stated) | -0.156 |
| CCCCNC(=O)c1ccc(C#C[Si](C(C)C)(C(C)C)C(C)C)c(OC(C)=O)c1 | -0.2 |
| C=C(/C(=C/C[C@H](OC(=O)c1ccncc1)c1ccccc1OCCO)c1cnc2ccccc2c1)C(C)C | 0.172 |
| COc1cc(NN2C(C(O)c3cc(OC)c(OC)c(OC)c3)C=CC3C(=O)N(c4ccccc4)C(=O)C32)cc(OC)c1OC (configuration not stated) | -0.0193 |
| COC(=O)[C@@]1(Cc2ccccc2)[C@H]2c3cc(C(=O)N4CCCC4)n(CCSCCO)c3C[C@H]2CN1C(=O)c1ccccc1 | 0.417 |

| SMILES | composite z-score |
| --- | --- |
| COCCOC(=O)N1C(=O)[C@@]2(c3cc(C#Cc4ccc(OC)cc4)ccc31)[C@H](c1ccc(OCCO)cc1)N1[C@H](c3ccccc3)[C@H](c3ccccc3)OC(=O)[C@H]1[C@@H]2C(=O)Nc1nc2ccccc2s1 | 1.52 |
| COCCOC(=O)N1C(=O)[C@@]2(c3cc(C#CCC(C(=O)OC)C(=O)OC)ccc31)[C@H](c1ccc(O)cc1)N1[C@H](c3ccccc3)[C@H](c3ccccc3)OC(=O)[C@H]1[C@@H]2C(=O)NC[C@H](O)c1ccccc1 | -0.147 |
| CCCCCCCCCCC(O)C1C=CC2C(=O)N(c3ccccc3)C(=O)C2N1Nc1ccccc1F (configuration not stated) | 0.246 |
| COc1ccc(C(O)C2C=CC3C(=O)N(c4ccccc4)C(=O)C3N2Nc2ccc(C(C)C)cc2)c2ccccc12 (configuration not stated) | 0.232 |
| O=C1C2C=CC(C(O)c3cc(C(F)(F)F)cc(C(F)(F)F)c3)N(Nc3ccccc3F)C2C(=O)N1c1ccccc1 (configuration not stated) | 0.957 |
| C=C(CCCC)C(=O)CC[C@@H](OC(=O)c1cccnc1)c1ccc(OCCO)cc1 | -0.243 |
| C=C(/C(=C/C[C@@H](OC(=O)c1ccncc1)c1cccc(OCCO)c1)c1cnc2ccccc2c1)C(C)C | -0.0769 |
| CC(C)CNC(=O)[C@@]1(c2ccc([N+](=O)[O-])cc2)CC(=O)N(C2CCCCC2)[C@@H]1c1ccc(CO)cc1 | -0.0553 |
| C[C@]1(C(=O)O)c2ccccc2C(=O)N(Cc2ccc(OC(F)(F)F)cc2)[C@H]1c1ccc(CO)cc1 | 0.147 |
| C=C(COC)C(=O)CC[C@H](OC(=O)c1cccnc1)c1ccc(CO)o1 | -0.214 |
| COCCOC(=O)N1C(=O)[C@@]2(c3cc(C#CCC(C(=O)OC)C(=O)OC)ccc31)[C@H](C(=O)NC[C@H](O)c1ccccc1)[C@H]1C(=O)O[C@H](c3ccccc3)[C@H](c3ccccc3)N1[C@@H]2c1ccc(O)cc1 | -0.0146 |
| Cc1cccc([C@H]2C[C@H]3C(Br)=C[C@@H]2C(=O)[C@]32CO2)c1 | -0.341 |
| C=CCC(OC(C)=O)[C@@H]1[C@@H](N(Cc2ccc(-c3cccc(C(F)(F)F)c3)o2)C(=O)c2cccc3ccccc23)c2cc(OCCCO)ccc2N1C(=O)Cc1ccc(OC)cc1 (some centres not stated) | 0.167 |
| CC(C)C[C@@H]1NC(=O)[C@@]23C(=O)N[C@@H](Cc4ccccc4)C2[C@H](C)[C@@]2(C)O[C@H]2C3/C=C/C/C=C\CNC(=O)[C@@H](C)NC1=O (some centres not stated) | 0.0899 |
| CCOC(=O)C1=CCN(S(=O)(=O)c2ccc(C)cc2)C1c1ccccc1 (configuration not stated) | 0.0204 |
| COCCOC(=O)N1C(=O)[C@@]2(c3ccccc31)[C@H](c1ccccc1OCCO)N1[C@H](c3ccccc3)[C@H](c3ccccc3)OC(=O)[C@H]1[C@@H]2C(N)=O | 0.0121 |
| C=C(COC)C(=O)CC[C@@H](OC(=O)c1cccnc1)c1ccccc1OCCO | -0.0553 |
